According to PubChem BioAssay (NCI):
“And” between values parts separate entries of the source, which are not always exact repeats. Equal entries are not always repeated. This is part of a sample that, as a whole, favours compounds with a hit. Of some 79,000 tested, about 15% had one in any assay. A number with no mark means an inactive call. The source made the active and inactive calls. No stated cut-off is given here; in the data, active means growth inhibition above about 70%; inactive means the rest.

assay: NCI Yeast Anticancer Drug Screen. Data for the bub3 strain (AID 167); details: S. cerevisiae bub3 mutant strain, active compounds read high; at 50.0 µM unless noted
How it was run: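 Growth of a checkpoint-deficient yeast mutant is measured after compound exposure. Values represent inhibition relative to vehicle.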

Structure (SMILES)	growth inhibition
Nc1ncnc2c1ncn2C1OC(C(O)CO)C(O)C1O (stereo not given)	1.15% and 16.4%
CCCCCCCCCC(=O)N=C(C(N)=O)C(N)=O	1.7%
C#CCOC(=O)c1ccccc1	3.5%
CNC(=S)C#N	-13%
O=P(O)(O)c1ccc(-c2ccc(I)cc2)cc1	-8.8%
CCOC(=O)N/N=C/c1ccccc1C	-3.5%
NC(=O)N/N=C/c1ccc([N+](=O)[O-])cc1	15.9%
COc1ccc(C)cc1S(=O)(=O)c1ccc(Cl)cc1[N+](=O)[O-]	2.25%
COC(=O)OCCOC(=O)OC	15.3%
O=C(O)CC(c1ccccc1)C(CC(=O)O)c1ccccc1 (stereo not given)	5.95%
Cc1c(NC(=O)CSC(=S)N(C)C)c(=O)n(-c2ccccc2)n1C	-35.8%
NC(=O)c1ccccc1OC(=O)Nc1ccc(F)c([N+](=O)[O-])c1	20.7%
COc1ccc(CC(C)NN)cc1 (stereo not given)	99.2% (active)
O=[N+]([O-])c1ccc(NN=C2CCCCC2)c([N+](=O)[O-])c1	2.7%
CCCCOC(=O)C(C)OC(=O)C(C)Oc1cc(Cl)c(Cl)cc1Cl (stereo not given)	3.9%
CC(=O)Oc1c(C)c2c(c3ncccc13)OC(C)C2 (stereo not given)	40.1%
NNC(=O)CCC(=O)O	12.7%
Nc1nc(Cl)c(N)c(NCC2(CO)CC(Cc3ccccc3)C2)n1 (stereo not given)	31%
CC1(C)OCC(N)[C@@H](O)CO1 (stereo not given in full)	3.5%
Cc1ccc(Cl)cc1NC(=O)c1ccccc1	-18.1%

Structure (SMILES)	growth inhibition
COC(=O)/C=C(/Sc1nc(Cl)c(Cl)nc1N)C(=O)OC (tested in a mixture with another compound)	-29.5%
C=C1C=C2CCC3C(CCC4(C)C(C(C)CCCC(C)C)CCC34)C2(C)CC1 (stereo not given)	28.2%
Nc1cc2c(cc1[N+](=O)[O-])-c1ccc(Cl)cc1C2=O	-1.95%
O=C1c2ccccc2C(=O)c2cc3nc4c5ccccc5c5ccccc5c4nc3cc21	3.35%
CCCCOC(=O)c1ccccc1C(=O)Nc1ccccc1	4.4%
NC(=O)NCCCC(N)C(=O)O (stereo not given)	9.45% and -39.5%
CCOC(OCC)c1cc(=O)[nH]c(NC(C)=O)n1	-1.25%
CS/C(=N\c1nccs1)NC(=O)c1cccc(Cl)c1	22.4%
O=C(Nc1ccc(Cl)cc1)C(Cl)C(Cl)c1ccc(Cl)cc1 (stereo not given)	9.05%
FC(F)(F)c1ccc2ccc3ccc(Cl)cc3c2c1	21.6%
O=C1C2C(c3ccccc3)NC(c3ccccc3)C1C(c1ccccc1)NC2c1ccccc1 (stereo not given)	-65%
CC(=O)CC(C[N+](=O)[O-])c1ccccc1 (stereo not given)	-21.6%
CCOC(=O)c1oc2cc(O)ccc2c(=O)c1-c1ccc(OC)c(OC)c1	4.65%
COc1ccc2nc3cccc([N+](=O)[O-])c3c(NC(C)CN(C)C)c2c1 (stereo not given)	26.4%
Cc1cc(Cl)cc2c1OC(C)OC2=O (stereo not given)	11.6%
CSc1nc(N)c2cnn(Cc3ccccc3)c2n1	31.4%
CCOC(=O)Cc1ccc2ccccc2c1	8.05%
C/C(=N\NC(N)=O)C1(O)CCCCC1	-19.1%
CCC(C)C(O)C(C)C (stereo not given)	-4.6%
N#CCN(CC#N)C1CC=CCC1N(CC#N)CC#N (stereo not given)	-21%
